BoNT-A LC inh2 = inhibitors of Botulinum neurotoxin A light chain protease; multiplex microsphere protease substrate cleavage, flow cytometry; 0.17% of 360,000 active; inhibition, % at 10 µM; also: plate controls were buffer without enzyme for full effect and enzyme alone for no effect
Mtb FBA inh = inhibits M. tuberculosis FBA enzyme; P9WQA3; purified M. tuberculosis FBA, fluorescence read-out; inhibition, % at 1 µM; 2.3% of 360,000 active; in the data active = inhibition above about 27%;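 also: 0% = vehicle and 100% = reference inhibitor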
Target sequence (P9WQA3 whole entry, looked up): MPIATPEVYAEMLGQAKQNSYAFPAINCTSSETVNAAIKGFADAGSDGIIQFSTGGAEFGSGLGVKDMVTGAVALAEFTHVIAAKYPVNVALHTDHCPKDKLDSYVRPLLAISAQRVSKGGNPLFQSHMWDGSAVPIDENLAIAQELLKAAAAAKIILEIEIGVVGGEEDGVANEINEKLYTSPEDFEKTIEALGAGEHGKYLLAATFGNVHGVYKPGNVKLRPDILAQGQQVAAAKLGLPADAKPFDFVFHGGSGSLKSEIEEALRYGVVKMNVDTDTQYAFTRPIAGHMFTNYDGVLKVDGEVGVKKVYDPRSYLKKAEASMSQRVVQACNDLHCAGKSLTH
GDH-TPI inh = inhibits GDH-TPI coupling enzymes, artifact for Mtb FBA screen; AID 588335; 1.2% of 360,000 active; inhibition, % at 4.8 µM; GDH-TPI coupled enzyme counterscreen, NADH absorbance; in the data active = inhibition above about 30%;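 also: 0% = DMSO wells and 100% = wells lacking the enzyme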
Anthrax LF prot = inhibitors of Bacillus anthracis lethal factor protease | AID 588501 | 0.12% of 360,000 active | P15917 | multiplex microsphere protease cleavage assay, LF | inhibition, % at 10 µM; also: plate controls were buffer without enzyme for full effect and enzyme alone for no effect
BoNT-F LC inh = inhibitors of Botulinum neurotoxin F light chain protease. 0.22% of 360,000 active. inhibition, % at 10 µM. AID 588497. Multiplex microsphere protease cleavage assay, flow cytometry; in the data active = inhibition above about 35%, passing the limit was not always enough; inconclusive = no clear call, values can overlap the other calls; also: plate controls were buffer without enzyme for full effect and enzyme alone for no effect
Autofluor counter = flagged as autofluorescent in microsphere protease counterscreen | compound autofluorescence counterscreen, microsphere flow cytometry; hits give high values | fluorescence intensity (test concentration not listed) | 3.1% of 360,000 active | AID 624483; in the data active = fluorescence intensity above about 16000; inconclusive = no clear call, values can overlap the other calls
* = called active by the depositor; ? = inconclusive; · = no result shown; + = active, no number. Only some compounds are listed: those with a hit (about 6.6% of all), similar ones and a draw of the others. Rule as the data show it, unless noted: active = inhibition above about 30%; inconclusive = no clear call, values can overlap the other calls; inactive = below that.

SMILES	BoNT-A LC inh2	Mtb FBA inh	GDH-TPI inh	Anthrax LF prot	BoNT-F LC inh	Autofluor counter
CCCOc1ccc(-c2nc(C#N)c(N3CCC(C(N)=O)CC3)o2)cc1	-1.7	+	26.9	-4.2	-2.6	19961*
COc1cc(/C=C/C(=O)OCC(=O)N2CCC(C)CC2)ccc1O	-0.9	4.2	28.8	-0.5	-5.0	5292
N#CC1(Cc2ccc(Cl)cc2)c2ccccc2C=CN1C(=O)c1ccccc1 (stereo unspecified)	-0.5	-1.6	3.8	-2.4	-6.9	3337
OCc1cn(-c2ccccc2)nc1-c1ccco1	-0.9	6.5	0.0	-3.4	-8.8	13644
COc1ccc(N2CCN(C3CCCN(Cc4ccc(F)cc4Cl)C3)CC2)cc1 (stereo unspecified)	-2.0	0.3	6.2	-1.7	?	3316
CC(C)CC(=O)N(Cc1ccc(F)cc1)C1CCS(=O)(=O)C1 (stereo unspecified)	-0.6	-2.7	-6.0	0.3	-4.7	2313
N#CC1=C(N)SC(N)=C(C#N)C1C1CC=CCC1 (stereo unspecified)	-0.5	-2.1	4.2	-14.4	-17.7	6667
CCn1c(SCC(=O)N2CCCc3ccccc32)nc2c1c(=O)n(C)c(=O)n2C	?	-0.9	2.5	-0.3	0.3	22886*
O=[N+]([O-])c1c(NCCCO)cc(Sc2nc3ccccc3s2)c2nonc12	?	-14.3	9.2	-1.8	1.9	23409*
CCN1CCN(c2nc(-c3ccccn3)nc3ccccc23)CC1	-5.5	-0.2	20.4	-1.6	-11.8	24768*
CN(c1ccccc1)C(c1ccc(F)cc1)c1nnnn1C1CCCC1 (stereo unspecified)	?	-2.0	4.8	-5.1	-8.4	23833*
Cc1ccc(-c2nnc(SCC(=O)Nc3cccc(C(=O)N4CCOCC4)c3)n2C)cc1	-1.3	-2.8	2.9	-2.5	-14.9	2582
CC1CCCN(CCOCCOc2ccc(Cl)cc2Br)C1 (stereo unspecified)	1.2	3.1	8.1	-9.0	0.6	21666*
Cc1nnc(SCc2ccc([N+](=O)[O-])cc2)o1	-0.3	7.2	4.8	3.7	-11.0	4006
COC(=O)C1=CN(CCCN2CCCC2=O)C=C(C(=O)OC)C1c1ccccc1C(F)(F)F	-0.5	122.6*	21.9	0.5	2.1	2503
CN(C)S(=O)(=O)c1cccc(NC(=O)c2c[nH]c3ccccc23)c1	-8.7	77.8*	-2.3	-27.6	4.6	3984
O=C(Nc1cccc([N+](=O)[O-])c1)c1ccc2nc(N3C(=O)CCC3=O)sc2c1	?	-4.6	-6.5	-0.5	-8.0	21930*
COc1ccc(-c2cnc3c(NC=O)cc(-c4ccc(S(C)(=O)=O)cc4)cn23)cc1OC	0.1	1.9	11.5	0.3	-11.3	2949
O=c1oc(-c2ccccc2)cc(Cl)c1Cl	-0.4	11.8	17.1	2.0	-1.3	3539
CC1(C)CC(=O)C=C(C(=O)N2CCCC(C(=O)c3cccc(C(F)(F)F)c3)C2)O1 (stereo unspecified)	6.1	3.2	11.3	6.0	11.2	4278
CNC(=O)c1ccc(Nc2nc(-c3ccccc3)nc3ccccc23)cc1	-1.7	5.6	5.2	-10.5	9.8	4008
CCN(CC)/C(N)=N/c1nc(C)cc(C)n1	-0.7	2.7	2.2	-1.9	-2.1	3283
CC1(C)CC(=O)c2sc(NS(=O)(=O)c3ccccc3)nc2C1	-1.2	-2.4	10.8	2.0	-1.5	4560
CC(C)C(NC(=O)c1ccc(S(=O)(=O)N2CCOCC2)cc1)c1nc2ccccc2[nH]1 (stereo unspecified)	-0.5	-2.1	-6.4	-2.9	-3.2	22568*
COc1ccc(S(=O)(=O)N2CCN(CC(O)COc3ccc(CC#N)cc3)CC2)cc1OC (stereo unspecified)	1.4	0.5	5.8	4.0	5.1	3102
SMILES	BoNT-A LC inh2	Mtb FBA inh	GDH-TPI inh	Anthrax LF prot	BoNT-F LC inh	Autofluor counter
COc1ccc([C@H]2CC(=O)C=C(/C=C/c3ccccc3)C2)cc1OC	-0.3	-2.6	37.8*	-1.9	-8.7	3693
CCOC(=O)c1cc2ccc(OC)cc2oc1=O	1.3	+	42.5*	-4.7	-7.0	4676
O=C1NCCCN1C1OC(CO)C(O)C1O (stereo unspecified)	-0.1	-1.5	7.4	4.6	-1.3	3997
Cc1cc(NS(=O)(=O)c2ccc(NC(=O)c3ccco3)cc2)no1	0.0	-0.9	-0.5	0.4	0.4	3125
Cc1cc2ccccc2c(=O)n1CC(=O)NCC(=O)N1CCN(c2cccc(Cl)c2)CC1	?	1.6	-7.7	-3.3	-0.9	20243*
CCCCN1C(=O)/C(=C/C=C2\Oc3ccccc3N2CC)SC1=S	-1.5	-1.4	1.0	-8.7	-3.3	14747
CCn1c2c(c3cc(Br)ccc31)CCC/C2=N\O	-19.2	2.6	15.5	-4.7	-23.6	29475*
CSc1ccc(/C=N/NC(=O)c2ccc(C)c(C)c2)cc1	-0.5	0.7	24.1	-0.2	-6.0	9122
COC(=O)C1=C(C)NC(C)=C(C(=O)OC)C1C(=O)OCC(=O)N1CCCCC1C (stereo unspecified)	0.9	5.9	17.9	-0.7	1.0	4167
Cc1ccc2c3c(cccc13)-c1ccccc1C2=O	73.9*	1.2	12.3	43.7*	28.1	6102
CCOP(=O)(OCC)c1nc(-c2cccc3ccccc23)oc1NCCc1ccc(OC)cc1	-1.2	168.4*	6.7	-4.9	-10.1	8563
CCCCC(C(=O)NCCC(C)C)N(CCCN1CCOCC1)C(=O)c1snc(C(N)=O)c1N (stereo unspecified)	0.1	5.7	0.0	1.2	-0.2	20769*
CCOC(=O)C1CCN(C(=O)c2sc3nc(C)nc(N4CCC(C)CC4)c3c2C)CC1	-3.0	-1.5	7.5	-1.4	-4.0	21764*
O=C(O)CCCC(=O)OCCCCc1cccs1	?	-1.1	-2.9	-0.8	1.9	19404*
O=C(N/N=C/c1ccncc1)c1cc2ccccc2cc1O	1.4	-1.3	18.2	0.5	5.4	?
O=C(Nc1ccccc1OC(F)F)c1ccc(S(=O)(=O)N2CCOCC2)cc1	3.1	-1.7	-1.4	-0.9	1.9	4613
OCC[C@@H]1C[C@H](O)[C@@H](O)[C@@]2(CCCCO2)O1	-0.4	3.2	0.9	-7.1	-1.9	3121
O=C(c1ccccc1)c1ccc(C(=O)N2CCOCC2)cc1	0.6	0.4	3.1	-1.9	2.5	3028
O=C(c1cc2cc3ccc(Cl)cc3nc2o1)N1CCC2(CC1)OCCO2	-2.3	-3.2	39.1*	-3.6	-15.2	5146
CCOC(=O)N1CCN(C(=O)COC(=O)C2CCN(S(=O)(=O)c3c(Cl)cccc3Cl)CC2)CC1	3.5	-0.8	1.0	?	3.3	?
CCN(CC)C(=O)CSc1nc2c(sc(=S)n2Cc2ccco2)c(=O)n1-c1ccccc1	-0.3	3.6	10.8	-2.0	-1.8	20976*

Source: PubChem BioAssay (several laboratories)
